KB-V1 cytotox – kills drug-selected multidrug resistant KB-V1 cells; AID 1347076; hit rate 3.4% among 400,000; Potency, µM (highest dose often 46.1 µM), actives largely listed as cytotoxic; KB-V1 MDR cells viability, CellTiter-Glo, 72 h; also: % is scaled to controls: 0 for no effect and ±100 for the full control effect; nearly all actives have a fitted effect of over 60% in size
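Cells of the MDR subline KB-V1 are plated, dosed with compound at multiple concentrations, and incubated 72 h at 37 degrees C; CellTiter-Glo is then added and luminescence read after 10 min.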
KB-3-1 tox – kills parental KB-3-1 adenocarcinoma cells. hit rate 1.4% among 400,000. KB-3-1 viability, CellTiter-Glo ATP luminescence, 72 h. Potency, µM (titrated, usually from 46.1 µM), actives largely listed as cytotoxic; also: % is scaled to controls: 0 for no effect and ±100 for the full control effect; nearly all actives have a fitted effect of over 60% in size
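Viability of parental KB-3-1 cells, measured by CellTiter-Glo luminescence, followed a 72 h incubation at 37 °C with pinned compounds in phenol-red-free DMEM containing 10% FBS.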
SW480 rerep – inducers of DNA re-replication in SW480 colon cancer cells; SW480 DNA re-replication, Hoechst DNA content imaging, 48 h; hit rate 1.8% among 340,000; Potency, µM (top dose mostly 46.1 µM), without a hit: at the highest dose re-replication activation, actives largely listed as activators; also: % of control where 0% means no effect; nearly all actives have a fitted effect of over 55% in size
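Quantitative HTS format with DMSO vehicle controls; 48 hr drug incubation at 37 C, then 40 min Hoechst staining and scanning imager measurement at 405 nm excitation.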
HT1080 IDH1KD tx – HT-1080 IDH1 knockdown cell toxicity (counter line); HT-1080 IDH1 knockdown viability, ATP luminescence, 48 h; Potency, µM (highest dose often 46.1 µM), for inactives: at the top dose activity, negative = toxicity, usual class: cytotoxic; hit rate 2% among 360,000;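 also: 0% = DMSO wells and -100% = cell-free medium wells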
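Luminescent ATP read-out (CellTiter-Glo, 10 min at room temperature) after 48 h compound exposure at 37 °C gave viability of IDH1-knockdown HT-1080 cells. Activity was normalised to DMSO and cell-free wells, then fitted as concentration-response curves.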
MCF10A rerep – DNA re-replication induction in MCF 10a cells; MCF 10A DNA re-replication, Hoechst nuclear intensity, 48 h; Potency, µM (doses to about 46.1 µM), for the others: at the highest dose activity, positive = re-replication, actives largely listed as activators; hit rate 2.9% among 350,000; AID 624296; also: % of control where 0% means no effect; nearly all actives have a fitted effect of over 50% in size
HT1080-NT tox – kills 2HG-producing HT-1080-NT fibrosarcoma cells. HT-1080-NT fibrosarcoma viability, CellTiter-Glo ATP luminescence, 48 h. Potency, µM (highest dose often 46.1 µM), inactives show at the highest dose activity, negative = less viability, hits mostly cytotoxic. hit rate 1.6% among 360,000. AID 686970;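 also: NT is the 2HG producing partner of a matched IDH1 knockdown line; 0% = DMSO-treated cells and -100% = media-only wells without cells; nearly all actives have a fitted effect of over 55% in size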
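HT-1080-NT fibrosarcoma cells (2HG-overproducing), 750 cells/well in RPMI with 5% FBS, dosed after 2 h and incubated 48 h at 37C. CellTiter-Glo luminescence normalized to DMSO and no-cell wells; concentration-response curves fitted and classed.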
Numbers without * were called inactive; i = inactive; u = inconclusive; x = not tested or not shown. Hits are enriched below; roughly 7.9% of the tested compounds scored in any of these assays. Calls follow the shape of the dose curve; as a rule, active = well fitted curve in the direction sought with a large enough effect; inconclusive = small, poorly fitted or top-dose-only effect, or another doubt; inactive = no such curve, though single readings can be large; an effect the other way counts as inactive or inconclusive. Potency is read from the fitted curve at half-maximal effect.

SMILES	KB-V1 cytotox	KB-3-1 tox	SW480 rerep	HT1080 IDH1KD tx	MCF10A rerep	HT1080-NT tox
Cc1ccc(C)c(NC(=S)NC(NC(=O)/C=C/c2ccccc2)C(Cl)(Cl)Cl)c1 (stereo unspecified)	u	u	u	u	2.9µM*	u
COc1cc(C2NCC(c3ccc(Cl)cc3Cl)c3c2[nH]c2ccccc32)cc(OC)c1OC (stereo unspecified)	u	18µM*	u	15µM*	18µM*	18µM*
COc1cc2ncnc(NCc3ccccc3)c2cc1OC	u	i	-4%	-5%	6.5µM*	0%
CC(C)(C)c1ccc(C(=O)CCCN2CCC(OC(c3ccccc3)c3ccccc3)CC2)cc1	x	x	-3%	x	12µM*	x
Cc1cccc(NC2=C(NC(=O)c3ccccc3)C(=O)c3ccccc3C2=O)c1	15µM*	i	18µM*	u	u	u
CN1C(=O)S/C(=C/c2ccccc2OCc2ccc(C(=O)O)cc2)C1=O	u	i	1%	7%	0%	2%
Fc1ccc2c(c1)C1C=CCC1C(c1cc3c(cc1Br)OCO3)N2 (stereo unspecified)	u	u	u	u	23µM*	u
CCN(CC(=O)NC(C)C)Cc1nc2c(Br)cc(Br)cc2c(=O)[nH]1	9.2µM*	i	-19%	-1%	-5%	-29%
N#C/C(=C/c1ccc(OCc2ccc(C(=O)O)cc2)cc1)C(=O)Nc1ccccc1	i	i	-2%	4%	0%	9%
CC1CCN(S(=O)(=O)c2ccc3c(c2)N(CC(=O)NC(C)c2ccccc2)C(=O)CO3)CC1 (stereo unspecified)	i	i	x	x	x	x
O=C1NC(=S)SC1=Cc1ccccc1Cl	i	u	10%	-16%	6.5µM*	u
CCc1ccc(OCc2ccc(C(=O)NCc3ccccn3)o2)cc1	i	i	4%	-16%	26%	-22%
CC1CCN(S(=O)(=O)N2CCCC(C(=O)NCc3ccc(F)cc3)C2)CC1 (stereo unspecified)	i	i	16%	-3%	0%	-7%
Cc1cc(=O)oc2cc3c(cc12)OCCN3	i	i	u	16%	8.2µM*	14%
COc1cc(OC)cc(C(=O)N2CC(=O)Nc3ccccc32)c1	2.3µM*	u	3.3µM*	u	1.5µM*	u
COc1ccc(-c2sc3cc4c(cc3c2C#CCO)OCO4)cc1	i	u	u	-29%	u	-19%
COc1cc(Nc2ncc3c(n2)CCN(Cc2cc(F)cc(F)c2)C3)cc(OC)c1	8.2µM*	u	x	x	x	x
CCn1c2ccccc2c2cc(/C=N/NC(=O)c3ccc(O)cc3)ccc21	21µM*	u	u	u	u	u
O=C(Oc1ccc(F)cc1)c1cccnc1	i	i	-13%	20%	0%	3%
Clc1ccc(OCc2nnc3n2N=C(c2ccc4c(c2)OCCO4)CS3)c(Cl)c1	u	u	u	8.9µM*	7%	10µM*
COc1ccc(NC(=O)c2ccccc2)c([N+](=O)[O-])c1	u	i	u	-17%	u	-8%
Cc1nc2ccccn2c1-c1csc(Nc2cccc(O)c2)n1	10µM*	u	u	1.5µM*	u	1.6µM*
CC1(C)Cc2c(c(N3CCOCC3)nc3snc(NC(=O)c4ccccc4)c23)CO1	i	i	0%	7%	1%	-1%
O=C(NCC1CCCO1)c1nc2c(nnn2Cc2ccc(F)cc2)c(=O)[nH]1 (stereo unspecified)	i	i	-9%	-7%	19%	0%

Screening data (PubChem BioAssay)
